Records with an inconclusive call do not appear. Calls of active or inactive are those of the source. Calls follow the shape of the dose curve; as a rule, active = well fitted inhibition curve with a large enough effect; inconclusive = small, poorly fitted or top-dose-only effect; inactive = flat fitted curve, though single readings scatter. Peptide text beside a SMILES is read from it.
test system: CP286; test: qHTS profiling for inhibitors of Plasmodium falciparum proliferation (AID 504749); also: nearly all actives have a fitted effect of over 60% in size;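 as to activity, negative = inhibition: 0% = DMSO vehicle and full inhibition = artemisinin control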; details: P. falciparum in erythrocytes, SYBR Green DNA, 72 h; series mostly up to 12.8 µM; activity, negative = inhibition: at the top concentration
Summary of the method: (§1)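 Each compound contacts P. falciparum-infected red blood cells for 72 h at 37 C; lysis buffer (Tris, EDTA, saponin, Triton X, SYBR Green I) is added and fluorescence measured next morning; values normalized to controls.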
Potency is read from the fitted curve at half-maximal effect.

activity, negative = inhibition, inactive:
CCC(C)C(=O)OC1CCC=C2C=CC(C)C(CCC3CC(O)CC(=O)O3)[C@@H]21 (some centres undefined) 0.153% [at 28.7 µM]
C[C@]1(c2ccccc2)OC(C(=O)O)=CC1=O 0.402% [at 28.7 µM]
OCC1OC([S-])[C@H](O)C(O)C1O.[Au+] (some centres undefined) -2.24% [at 28.7 µM]
COC(=O)N/N=C/C1=C[N+](=O)c2ccccc2[N+]1=O -0.603% [at 28.7 µM]
CN1CC(=O)N=C1N 0.16% [at 28.7 µM]
CNC1CC(N)[C@H](O)[C@@H](O[C@@H]2OC(CO)C3OC4(OC(C(N)CO)C(O)C(O)C4O)O[C@@H]3[C@H]2O)C1O (some centres undefined) 0.0588% [at 28.7 µM]
CC(=O)N[C@@H]1C(O)OC(CO)C(O)C1O (some centres undefined) -0.356% [at 28.7 µM]
CCC(CCC(C)C1CCC2C3CC=C4CC(O)CC[C@@]4(C)C3CC[C@@]12C)C(C)C (some centres undefined) -4.19% [at 28.7 µM]
O=C1OC(CO)C(O)C(O)C1O (centres undefined) 0.622% [at 28.7 µM]
CCCC(=O)O[C@]1(C(=O)CO)CCC2[C@@H]3CCC4=CC(=O)CC[C@]4(C)C3C(O)C[C@]21C (some centres undefined) -5.7% [at 28.7 µM]
COC(=O)C(Cc1ccccc1)NC(=O)C(N)CC(=O)O (stereo not drawn) (H-Asp-Phe-OMe; configuration not given here) 0.293% [at 28.7 µM]
CC[C@@]12CCCN3CCc4c(n(c5ccccc45)[C@](O)(C(=O)OC)C1)C32 (some centres undefined) -6.56% [at 28.7 µM]
CC1(C)SC2C(N3C(=O)C(c4ccccc4)NC3(C)C)C(=O)N2C1C(=O)O (centres undefined) -0.771% [at 28.7 µM]
CC1CCC(C(C)C)C(=O)C1 (centres undefined) -0.267% [at 28.7 µM]
CC(=O)N[C@H](CC(C)C)C(=O)O 1.09% [at 28.7 µM]
CC(C)C1CCC(C(=O)NC(Cc2ccccc2)C(=O)O)CC1 (centres undefined) 0.566% [at 28.7 µM]
COc1ccc2cc(C(C)CO)ccc2c1 (centres undefined) 1.27% [at 28.7 µM]
CNC1C(OC2C(O[C@@H]3C(O)C(O)[C@@H](N=C(N)N)C(O)C3N=C(N)N)OC(C)[C@@]2(O)CO)OC(CO)C(O)C1O (some centres undefined) -3.56% [at 28.7 µM]
CC1C2CCC3C4CC=C5CC(N(C)C)CC[C@@]5(C)C4CC[C@@]32CN1C (some centres undefined) -8.14% [at 28.7 µM]
C[C@]12C=CC(=O)C=C1CCC1C2C(O)C[C@]2(C)C1CC[C@]2(O)C(=O)CO (some centres undefined) -0.297% [at 28.7 µM]
COc1ccc2c(c1)N(C[C@@H](C)CN(C)C)c1ccccc1S2 -14.7%
CCOC(=O)C1=CC(OC(CC)CC)C(NC(C)=O)C(N)C1 (centres undefined) 0.741% [at 28.7 µM]
CN(C)CCc1c[nH]c2ccc(CC3COC(=O)N3)cc12 (centres undefined) 1.1% [at 28.7 µM]
NCC1CCC(N)C(O[C@@H]2C(O)[C@H](O[C@H]3OC(CO)C(O)C(N)C3O)[C@@H](N)C[C@H]2N)O1 (some centres undefined) -0.801% [at 28.7 µM]
OCC1O[C@H](OC2C(CO)O[C@@](O)(CO)C2O)C(O)C(O)C1O (some centres undefined) 1.98% [at 28.7 µM]
CC1(C)OC2CO[C@]3(COS(N)(=O)=O)OC(C)(C)OC3C2O1 (some centres undefined) -2.28% [at 28.7 µM]
CC(=O)OC1CCC2C3CCc4cc(O)ccc4C3CCC12C (centres undefined) 0.267% [at 28.7 µM]
CN(C)CCCOC1C(C(O)CO)OC2OC(C)(C)O[C@@H]21 (some centres undefined) 0.362% [at 28.7 µM]

Potency, active:
COC1C=CO[C@@]2(C)Oc3c(C)c(O)c4c(O)c(c(C=NN5CCN(C)CC5)c(O)c4c3C2=O)NC(=O)/C(C)=C\C=CC(C)C(O)[C@@H](C)C(O)C(C)[C@H](OC(C)=O)C1C (some centres undefined) 2.51 µM
COc1ccc(CC(N)C(=O)NC2C(CO)OC(n3cnc4c(N(C)C)ncnc43)C2O)cc1 (centres undefined) 0.891 µM
COc1ccc2cc1Oc1ccc(cc1)CC1c3c(cc4c(c3Oc3cc5c(cc3OC)CCN(C)C5C2)OCO4)CCN1C (centres undefined) 3.98 µM
COc1cc(C2c3cc4c(cc3C(O[C@@H]3OC5COC(c6cccs6)OC5C(O)C3O)C3COC(=O)C23)OCO4)cc(OC)c1O (some centres undefined) 1.26 µM

test system: CP291; test: as above; details: P. falciparum in erythrocytes, SYBR Green DNA, 72 h; series mostly up to 12.8 µM; activity, negative = inhibition: at the top concentration
Summary of the method: as §1

activity, negative = inhibition, inactive:
CCC(C)C(=O)OC1CCC=C2C=CC(C)C(CCC3CC(O)CC(=O)O3)[C@@H]21 (some centres undefined) -1.03% [at 28.7 µM]
C[C@]1(c2ccccc2)OC(C(=O)O)=CC1=O -2.11% [at 28.7 µM]
OCC1OC([S-])[C@H](O)C(O)C1O.[Au+] (some centres undefined) 3.27% [at 28.7 µM]
COC(=O)N/N=C/C1=C[N+](=O)c2ccccc2[N+]1=O 0.296% [at 28.7 µM]
CN1CC(=O)N=C1N 5.05% [at 28.7 µM]
CNC1CC(N)[C@H](O)[C@@H](O[C@@H]2OC(CO)C3OC4(OC(C(N)CO)C(O)C(O)C4O)O[C@@H]3[C@H]2O)C1O (some centres undefined) -2.27% [at 28.7 µM]
CC(=O)N[C@@H]1C(O)OC(CO)C(O)C1O (some centres undefined) 0.289% [at 28.7 µM]
CCC(CCC(C)C1CCC2C3CC=C4CC(O)CC[C@@]4(C)C3CC[C@@]12C)C(C)C (some centres undefined) -5.91% [at 28.7 µM]
O=C1OC(CO)C(O)C(O)C1O (centres undefined) -2.32% [at 28.7 µM]
CCCC(=O)O[C@]1(C(=O)CO)CCC2[C@@H]3CCC4=CC(=O)CC[C@]4(C)C3C(O)C[C@]21C (some centres undefined) -0.499% [at 28.7 µM]
COC(=O)C(Cc1ccccc1)NC(=O)C(N)CC(=O)O (stereo not drawn) (H-Asp-Phe-OMe; configuration not given here) 0.0987% [at 28.7 µM]
CC[C@@]12CCCN3CCc4c(n(c5ccccc45)[C@](O)(C(=O)OC)C1)C32 (some centres undefined) 1.37% [at 28.7 µM]
CC1(C)SC2C(N3C(=O)C(c4ccccc4)NC3(C)C)C(=O)N2C1C(=O)O (centres undefined) -5.77% [at 28.7 µM]
CC1CCC(C(C)C)C(=O)C1 (centres undefined) -3.12% [at 28.7 µM]
CC(=O)N[C@H](CC(C)C)C(=O)O 3.87% [at 28.7 µM]
CC(C)C1CCC(C(=O)NC(Cc2ccccc2)C(=O)O)CC1 (centres undefined) -0.0135% [at 28.7 µM]
COc1ccc2cc(C(C)CO)ccc2c1 (centres undefined) 13.3% [at 28.7 µM]
CNC1C(OC2C(O[C@@H]3C(O)C(O)[C@@H](N=C(N)N)C(O)C3N=C(N)N)OC(C)[C@@]2(O)CO)OC(CO)C(O)C1O (some centres undefined) -4.97% [at 28.7 µM]
CC1C2CCC3C4CC=C5CC(N(C)C)CC[C@@]5(C)C4CC[C@@]32CN1C (some centres undefined) 0.841% [at 28.7 µM]
C[C@]12C=CC(=O)C=C1CCC1C2C(O)C[C@]2(C)C1CC[C@]2(O)C(=O)CO (some centres undefined) -8.4% [at 28.7 µM]
COc1ccc2c(c1)N(C[C@@H](C)CN(C)C)c1ccccc1S2 -13.5%
CCOC(=O)C1=CC(OC(CC)CC)C(NC(C)=O)C(N)C1 (centres undefined) -4.36% [at 28.7 µM]
CN(C)CCc1c[nH]c2ccc(CC3COC(=O)N3)cc12 (centres undefined) -7.3% [at 28.7 µM]
NCC1CCC(N)C(O[C@@H]2C(O)[C@H](O[C@H]3OC(CO)C(O)C(N)C3O)[C@@H](N)C[C@H]2N)O1 (some centres undefined) -1.26% [at 28.7 µM]
OCC1O[C@H](OC2C(CO)O[C@@](O)(CO)C2O)C(O)C(O)C1O (some centres undefined) -2.56% [at 28.7 µM]
CC1(C)OC2CO[C@]3(COS(N)(=O)=O)OC(C)(C)OC3C2O1 (some centres undefined) -6.63% [at 28.7 µM]
CC(=O)OC1CCC2C3CCc4cc(O)ccc4C3CCC12C (centres undefined) -6.18% [at 28.7 µM]
CN(C)CCCOC1C(C(O)CO)OC2OC(C)(C)O[C@@H]21 (some centres undefined) 0.0405% [at 28.7 µM]

Potency, active:
COC1C=CO[C@@]2(C)Oc3c(C)c(O)c4c(O)c(c(C=NN5CCN(C)CC5)c(O)c4c3C2=O)NC(=O)/C(C)=C\C=CC(C)C(O)[C@@H](C)C(O)C(C)[C@H](OC(C)=O)C1C (some centres undefined) 4.26 µM
COc1ccc(CC(N)C(=O)NC2C(CO)OC(n3cnc4c(N(C)C)ncnc43)C2O)cc1 (centres undefined) 1.07 µM
COc1ccc2cc1Oc1ccc(cc1)CC1c3c(cc4c(c3Oc3cc5c(cc3OC)CCN(C)C5C2)OCO4)CCN1C (centres undefined) 12 µM
COc1cc(C2c3cc4c(cc3C(O[C@@H]3OC5COC(c6cccs6)OC5C(O)C3O)C3COC(=O)C23)OCO4)cc(OC)c1O (some centres undefined) 4.26 µM

From PubChem BioAssay (NCATS)
